Several values for one entry are separate records, joined by “and”; a condition that tells them apart may be missing. Equal entries are not always repeated. About 79,000 compounds went through this panel and 15% of them were active in at least one assay; those are over-represented in the sample as a whole. Activity calls are given as the source filed them. Cut-off read from the data, not from the text of the source: active = growth inhibition above about 70%; inactive = the rest.

The assay is described as follows: NCI Yeast Anticancer Drug Screen. Data for the mec2-1 strain (AID 157). Particulars: S. cerevisiae mec2-1 strain, active compounds read high; at 50.0 µM unless noted. In short, it runs like this:
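Yeast mec2-1 mutant treated with compound. Readout: growth inhibition vs vehicle controls.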
With `NNC(=O)CCn1[nH]c(=O)c(Cl)c(Cl)c1=O`, the growth inhibition is 11.8% (inactive). Consider `Oc1ccc(Br)cc1/C=N/c1nc2ccccc2s1.Oc1ccc(Br)cc1/C=N/c1nc2ccccc2s1.[Cu]`, for which the growth inhibition is 40.9% (inactive). Consider `COc1ccccc1C(=O)NCC1CCCN2CCCCC12` (stereo not given), for which the growth inhibition is -6.95% (inactive).

On to `CCOC(=O)c1nnsc1N/N=C\c1ccc([N+](=O)[O-])cc1`, for which the growth inhibition was -15% (inactive). Take `O=C1OC(=O)C2C3CC(C(Br)C3Br)C12` (stereo not given): the growth inhibition was -14.4% (inactive). Then `Cc1ccc(/C=C/C(=O)C(C)CN(C)C)cc1C` (stereo not given), with -15.4% (inactive). Turning to `CC(C)(O)CCO`, the growth inhibition is -40.4% (inactive). `CCOC(=O)C/C(O)=C(/C=N/C(=S)NNC(C)=O)C(=O)OCC`: the growth inhibition is -28.9% (inactive).

For the compound `CC1/C(=N\O)CC2C3(C)CCC2(C(C)C(=O)O)C(=O)C13` (stereo not given), the growth inhibition was 9.1% (inactive). As to `COc1nc(NC2OC(CO)C(O)C(O)C2O)c(C(=O)CCl)c(=O)n1C` (stereo not given), the growth inhibition was 4.2% (inactive). As to `C/C(=N/NC(N)=S)c1c(C)[nH]c2ccccc12`, the growth inhibition is 10.2% (inactive). Turning to `O=C(Nc1ccc(O)cc1)c1ccc([N+](=O)[O-])cc1`, the growth inhibition was 6.6% (inactive). On to `CCC(SC(CC)(CC)C(=O)O)C(N)=O` (stereo not given), for which the growth inhibition is 0.05% (inactive). Turning to `Cc1cccc(NC(=O)Nc2ccccc2Cl)n1`, the growth inhibition is -3.6% (inactive). In the case of `c1ccc(N=NC2(c3ccccc3)CC(c3ccccc3)=NN(c3ccccc3)C2NNc2ccccc2)cc1` (stereo not given), the growth inhibition is 7.8% (inactive).

In the case of `CCCOC(=O)c1ccc(O)cc1.[Cu+2]`, the growth inhibition was -13.3% (inactive).

For the compound `O=C(O)c1ccccc1SSc1ccccc1C(=O)O`, the growth inhibition was 16.4% (inactive) and -6.5% (inactive). For `CN(C)CC1CCCCCC(CN(C)C)C1=O` (stereo not given), the growth inhibition is 8.3% (inactive) and 2.75% (inactive). Regarding `Cc1ccc(NC(=O)c2c(Br)c(Br)c(Br)c(Br)c2C(=O)O)cc1Cl`, the growth inhibition was -5.5% (inactive). With `O=c1[nH][nH]c2ccccc12`, the growth inhibition was -11.3% (inactive). With `C=CCN1C(=O)CS/C1=N/NC(=O)C(O)(c1ccccc1)c1ccccc1`, the growth inhibition was -47.7% (inactive). `O=C(O)CN(CCO)CCN(CC(=O)O)CC(=O)O.[Fe+2]`: the growth inhibition was -32% (inactive). With `O=C(O)CNC(=S)SCC(=O)O` the figure was -6.55% (inactive); with `NC(=O)Nc1ccc(/C=C\c2ccnc3ccccc23)cc1`, 2.5% (inactive). Then `Cc1[nH]c(=O)cc2c1[nH]c1ccccc12`, with -6.7% (inactive); and `CS(=O)CCC1C(=O)OC(C(C)(C)C)N1C(=O)c1ccccc1` (stereo not given), with 3.65% (inactive). For `O=C(Nc1cccc(I)c1)OCCCl`, the growth inhibition is 7.5% (inactive). On to `O=c1n(-c2ccccc2)c(=O)n(-c2ccccc2)c(=O)n1-c1ccccc1`, for which the growth inhibition was -13.2% (inactive). With `CC(C)OC(=O)/C=C/CCCC1CCCCC1` the figure was 6.15% (inactive). With `Oc1cc2c(cc1-c1cc3c(cc1O)OCO3)OCO2`, the growth inhibition was -15.3% (inactive). Consider `CN1OC(=O)OC(C)(c2ccccc2)C1=O` (stereo not given), for which the growth inhibition is -12.3% (inactive). As to `COc1ccc(-c2nc(Sc3c([N+](=O)[O-])ncn3C)n[nH]2)cc1`, the growth inhibition is 5.75% (inactive). As to `Cc1cc(C(=O)O)cc(C)c1N(C)C=O`, the growth inhibition is 6.25% (inactive). With `CCOC(OCC)C1(C)CC=CCC1` (stereo not given), the growth inhibition was 11.3% (inactive).

Consider `CN(C)c1cccc2ccccc12`, for which the growth inhibition is 9.1% (inactive).

Take `CC1(CO)COC(C)(C)OC1`: the growth inhibition is 5.85% (inactive).

`COC(=O)C(CCCCCCCC(C(=O)OC)c1nc2n(c1O)C(=N)N=N2)c1nc2n(c1O)C(=N)N=N2` (stereo not given): the growth inhibition is -3.75% (inactive). For `CN1C(=O)OC2OC(C)(c3ccc(S(=O)(=O)c4ccccc4)cc3)C(=O)CC21` (stereo not given), the growth inhibition is 22.7% (inactive). With `CC1(C)OC2OC3C(O)C(=O)OC3C2O1` (stereo not given), the growth inhibition is -16.9% (inactive). On to `N#Cc1cccc2c1Nc1ccccc1S2`, for which the growth inhibition is -21.8% (inactive).

(Values after PubChem BioAssay (NCI).)
